Laboratory results reported in PubChem BioAssay AID2240 (Broad Institute, 2010).
In all, about 37,000 compounds went through this assay and about 100 (0.27%) were called active. The entries come from a sample that favours actives as a whole. Unmarked numbers belong to inactive results. Cut-off read from the data, not from the text of the source: active = inhibition above about 85%; inconclusive = no clear call, values can overlap the other calls; inactive = below about 68%.

Experiment: inhibitors of MITF, primary screen, MITF inhibitor project, cell-based, luminescence (AID 2240);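 note: human melanocyte line stably carrying TRPM1 promoter luciferase reporter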
Settings: TRPM1 promoter luciferase, 24 h, stronger effect = higher value, concentration not given here

SMILES | inhibition
C[C@H]1CN([C@@H](C)CO)C(=O)c2cc(NS(C)(=O)=O)ccc2O[C@@H]1CN(C)S(=O)(=O)c1ccc(Cl)cc1 | -7.11%
Cc1noc(C)c1NC(=O)Nc1ccc2c(c1)C(=O)N([C@H](C)CO)C[C@H](C)[C@@H](CN(C)C(=O)Nc1ccc(C(F)(F)F)cc1)O2 | -13.6%
O=S(=O)(NCCc1ccccc1)c1ccccc1 | -1.44%
C[C@H]1CN([C@@H](C)CO)C(=O)Cc2cc(NC(=O)NC3CCCCC3)ccc2O[C@@H]1CN(C)Cc1ccc(Oc2ccccc2)cc1 | 33.3%
CNC[C@@H]1Oc2c(NC(=O)Nc3ccc(OC)cc3)cccc2C(=O)N([C@@H](C)CO)C[C@@H]1C | -2.63%
COc1cc(S(=O)(=O)NCCN2CCOCC2)ccc1Br | 1.46%
C[C@H]1CN([C@@H](C)CO)C(=O)c2cc(N(C)C)ccc2O[C@@H]1CN(C)Cc1ccccc1 | -14.1%
O=C(Oc1ccc(Br)cc1)c1ccco1 | 16.8%
Cc1scc(C(=O)NCCc2ccc(S(N)(=O)=O)cc2)c1-c1ccccc1 | 5.94%
O=[N+]([O-])c1ccccc1-c1ccc(CN2CCN3CCCC3C2C2CCCCC2)o1 (configuration not stated) | -7.52%
O=C(NCc1ccco1)c1cc(-c2cccnc2)nc2ccc(Cl)cc12 | -14.7%
C[C@@H]1CCCCO[C@@H](CN(C)C)[C@@H](C)CN([C@H](C)CO)C(=O)c2cc(N(C)C)ccc2O1 | 5.75%
C[C@@H]1CCCCO[C@H](CN(C)C(=O)C2CCCCC2)[C@@H](C)CN([C@H](C)CO)C(=O)c2cc(NC(=O)C3CCCCC3)ccc2O1 | -0.585%
O=C(OC1=CC(=O)c2cccc3cccc1c23)c1ccccc1 | 26.1%
C[C@H](CO)N1C[C@H](C)[C@@H](CN(C)Cc2ccc(C(F)(F)F)cc2)Oc2c(NC(=O)NC3CCCCC3)cccc2C1=O | 15.8%
O=C(CCCN1C(=O)c2ccccc2C1=O)Nc1cccc2c1CCCC2 | -8.57%
CCCC1CCC(c2ccc(OC(=O)c3ccco3)cc2)CC1 (configuration not stated) | -3.57%
Cc1nn(-c2ccccc2)c(CC(C)(C)C(=O)O)c1C(=O)O | -5.62%
CCc1cc2c(=O)n(-c3ccccc3)c(SCC(=O)O)nc2s1 | -1.73%
C[C@@H]1CCCCO[C@@H](CN(C)Cc2ccncc2)[C@@H](C)CN([C@H](C)CO)C(=O)c2cc(NS(=O)(=O)c3cccs3)ccc2O1 | -6.77%
COc1ccccc1NC(=O)CSc1ncc(-c2ccccc2)nn1 | -3.76%
O=C1Cc2ccc(F)cc2CC1C1=Cc2ccc(F)cc2CC1 (configuration not stated) | 5.98%
C[C@@H]1CN([C@@H](C)CO)C(=O)Cc2cc(NC(=O)Cc3ccccc3)ccc2O[C@@H]1CN(C)Cc1ccc(Oc2ccccc2)cc1 | 41.7%

SMILES | inhibition
O=C(O)CCCC=C(c1ccccc1)c1ccccc1 | 12.2%
CNC[C@H]1Oc2ccc(NC(=O)C3CCCCC3)cc2C(=O)N([C@H](C)CO)C[C@@H]1C | 4.94%
Cc1ccc(S(=O)(=O)Nc2ccc3c(c2)C(=O)N([C@@H](C)CO)C[C@@H](C)[C@H](CN(C)Cc2ccc(C(F)(F)F)cc2)O3)cc1 | 24.8%
O=C(CSc1nnc2c(n1)[nH]c1ccccc12)Nc1cccc(C(F)(F)F)c1 | 63.8%
C[C@H]1CN([C@@H](C)CO)C(=O)Cc2cc(NC(=O)NC3CCCCC3)ccc2O[C@H]1CN(C)S(=O)(=O)c1cccs1 | 6.16%
CC1OC(OC2C(OC3C(O[C@H]4CC[C@@]5(C)C(CC[C@]6(C)C5CC=C5[C@@H]7CC(C)(C)C[C@@H](O)[C@]7(C)CC[C@]56C)C4(C)C)OC(C(=O)O)C(O)C3O)OC(CO)C(O)C2O)C(O)C(O)C1O (some centres not stated) | -6.6%
CC(C)NC(=O)Nc1ccc2c(c1)C(=O)N([C@@H](C)CO)C[C@H](C)[C@H](CN(C)S(=O)(=O)c1cccs1)O2 | -11.3%
COc1ccc(S(=O)(=O)Nc2ccc3c(c2)C(=O)N([C@@H](C)CO)C[C@@H](C)[C@@H](CN(C)S(C)(=O)=O)O3)cc1 | 2.87%
CC(=O)c1c(C)nn(CC(O)COc2ccc3cc(Br)ccc3c2)c1C (configuration not stated) | 50.6%
C[C@H]1CN([C@@H](C)CO)C(=O)c2cccc(NC(=O)Nc3cccc4ccccc34)c2O[C@@H]1CN(C)C(=O)NC1CCCCC1 | 0.565%
Cc1cc2oc(C(=O)Nc3sc4c(c3C(=O)NCc3ccco3)CCC4)c(C)c2cc1C | 0.363%
Cc1ccc(N(CC(=O)Nc2ccccc2Sc2ccccc2)S(C)(=O)=O)c(C)c1 | -5.49%
C[C@H](CO)N1C[C@H](C)[C@H](CN(C)C(=O)Nc2cccc3ccccc23)Oc2ccc(NS(C)(=O)=O)cc2C1=O | 4.6%
Cc1noc(C)c1NC(=O)Nc1ccc2c(c1)C(=O)N([C@@H](C)CO)C[C@@H](C)[C@H](CN(C)Cc1ccc(C(F)(F)F)cc1)O2 | -0.382%
COc1ccc(CN(C)C[C@H]2Oc3ccc(NC(=O)CCN4CCOCC4)cc3C(=O)N([C@@H](C)CO)C[C@H]2C)cc1 | 9.34%
C[C@H](CO)N1C[C@H](C)[C@H](CN(C)S(=O)(=O)c2cn(C)cn2)Oc2c(NC(=O)c3ccc(-c4nccs4)cc3)cccc2C1=O | -4.22%
O=C1c2ccccc2S(=O)c2ccccc2S(=O)(=O)N1Cc1ccccc1 (configuration not stated) | 46.6%
COc1ccc(CN(C)C[C@@H]2Oc3ccc(NS(=O)(=O)c4cn(C)cn4)cc3C(=O)N([C@@H](C)CO)C[C@H]2C)cc1 | -13%
O=C(Nn1cnc2ccccc2c1=O)c1ccccc1 | -19.3%
Cc1ccc2oc3c(c(=O)c2c1)C(c1ccc([N+](=O)[O-])cc1)N(CCCN1CCOCC1)C3=O (configuration not stated) | -26.1%
O=C(CSc1nccc(=O)[nH]1)Nc1ccc([N+](=O)[O-])cc1 | -3.55%
COc1ccc(NC(=O)N(C)C[C@H]2Oc3ccc(NS(=O)(=O)c4cccs4)cc3C(=O)N([C@@H](C)CO)C[C@H]2C)cc1 | -5.79%
O=C(c1ccc(NCc2cccnc2)c([N+](=O)[O-])c1)N1CCCCC1 | 6.72%

SMILES | inhibition
C[C@@H]1CN([C@H](C)CO)C(=O)c2cccc(NC(=O)Nc3ccc4c(c3)OCO4)c2O[C@H]1CN(C)C(=O)Nc1ccc(F)cc1 | 7.91%
C[C@@H]1CN([C@@H](C)CO)C(=O)c2cccc(NC(=O)Nc3ccccc3)c2O[C@H]1CN(C)Cc1ccccc1 | 41.2%
C[C@H]1CN([C@@H](C)CO)C(=O)Cc2cc(NS(=O)(=O)c3cccs3)ccc2O[C@@H]1CN(C)S(=O)(=O)c1cn(C)cn1 | -7.83%
Cn1c(SCc2nc3ccccc3c(=O)[nH]2)nnc1-c1cc2ccccc2o1 | 17.4%
Cc1noc(C)c1S(=O)(=O)Nc1ccc2c(c1)CC(=O)N([C@H](C)CO)C[C@@H](C)[C@@H](CN(C)C)O2 | -9.62%
O=C(CCn1nc(-c2ccc(Cl)cc2)c2ccccc2c1=O)Nc1ccc(Br)cc1 | -0.695%
CC(C)(O)C(O)COc1c2occc2cc2ccc(=O)oc12 (configuration not stated) | -25%
COc1ccc(CCNc2nc(-c3cccc(NC(C)=O)c3)cs2)cc1OC | 15.8%
Cc1ccc(S(=O)(=O)N(C)C[C@@H]2Oc3ccc(NC(=O)Nc4ccc(F)cc4)cc3C(=O)N([C@H](C)CO)C[C@@H]2C)cc1 | -19.7%
C[C@H]1CN([C@@H](C)CO)C(=O)c2cc(NC(=O)c3ccncc3)ccc2O[C@H]1CN(C)Cc1ccc(C(=O)Nc2ccccc2N)cc1 | 20.5%
COc1ccc(NC(=O)CN(C)S(=O)(=O)c2ccccc2)cc1OC | -9.83%
O=C(CN1CCOCC1)Nc1ccc(NC(=O)CN2CCOCC2)c(Cl)c1 | -25.8%
C[C@H]1CN([C@@H](C)CO)C(=O)c2cc(NC(=O)NC3CCCCC3)ccc2O[C@@H]1CN(C)C(=O)Nc1cccc2ccccc12 | 10.4%
C[C@@H]1CN([C@@H](C)CO)C(=O)c2cc(NS(=O)(=O)c3ccc(F)cc3)ccc2O[C@@H]1CN(C)C(=O)NC1CCCCC1 | 1.15%
C[C@@H]1CN([C@H](C)CO)C(=O)c2cc(NS(=O)(=O)c3cccs3)ccc2O[C@@H]1CN(C)Cc1ccc(C(F)(F)F)cc1 | -1.87%
Cc1ccc(C)c(NC(=O)CCC(=O)O)c1 | -5.62%
C[C@@H]1CN([C@@H](C)CO)C(=O)c2cc(NC(=O)Nc3cccc4ccccc34)ccc2O[C@H]1CN(C)Cc1ccc(Cl)c(Cl)c1 | 18.2%
Cc1cccc(C)c1NC(=O)C(C)N(c1ccc(Cl)cc1)S(C)(=O)=O (configuration not stated) | -20.7%
CCc1ccccc1NC(=O)Cn1cnc2scc(-c3ccc(OC)cc3)c2c1=O | 27.3%
C[C@H]1CN([C@@H](C)CO)C(=O)Cc2cc(NS(=O)(=O)c3ccc(Cl)cc3)ccc2O[C@H]1CN(C)S(C)(=O)=O | 0.52%
Cc1ccc(-c2nnc(Nc3ccc(C(=O)N(C)C)cc3)c3ccccc23)cc1S(N)(=O)=O | -20.2%
